The source of these data is PubChem BioAssay AID493170 (National Center for Advancing Translational Sciences (NCATS), 2011).

Results filed as inconclusive are left out. Entries that show only a call come without a potency. Activity calls are given as the source filed them. Calls come from the whole dose curve; as a rule, active = well fitted inhibition curve with a large enough effect; inconclusive = small, poorly fitted or top-dose-only effect, or effect the other way; inactive = flat fitted curve, though single readings scatter.
Potency is the fitted concentration of half-maximal effect.

For the test, the target named is Ubiquitin carboxyl-terminal hydrolase 2 (Homo sapiens) (UniProt O75604). The experiment in a line: Ub-rhodamine 110 based assay for inhibitors Ubiquitin-specific Protease USP2a. Note: nearly all actives have a fitted effect of over 50% in size. The conditions noted are these: USP2a Ub-rhodamine110 cleavage, fluorescence; series mostly up to 38.3 µM. An excerpt: NIH Molecular Libraries Probe Centers Network [MLPCN] NIH Chemical Genomics Center [NCGC] MLPCN Grant: XO1-MH079852-01 PI Name: Nicholson, Ben. Progenra Inc, Malvern, PA NCGC Assay Overview: Homeostasis of cellular proteins is maintained through a combination of synthesis and degradation. The pathway that accounts for the majority of protein degradation is the ubiquitin-proteasomal pathway. Ubiquitin (Ub) is highly conserved in all cells and the generation of a multi-Ub chain typically targets proteins for degradation by the proteasome. However, ubiquitination is highly reversible and dynamic. Deubiquitination, the reverse process, is catalyzed through the action of enzymes referred to as isopeptidases or deubiquitinating enzymes (DUBs). This group of enzymes is collectively responsible for maintaining adequate pools of free ubiquitin and regulating the ubiquitination status of cellular proteins. The class of DUBs referred to as the ubiquitin-specific proteases (USP) family functions endoproteolytically to cleave Ub chains from a wide range of protein substrates. USP2a deubiquitinates fatty acid synthase (FASN) which has recently been identified as an emerging oncology target. To identify inhibitors of USP2a a cell-free assay was employed. This assay measures cleavage of a profluorescent substrate (Ub-Rhodamine 110; Boston Biochem Cat#: U-555) by USP2a. The assay gives a fluorescent read-out at excitation/emission wavelengths of 485/531. The USP2a enzyme was provided by Progenra, Inc. licensed for sale by LifeSensors, Inc.
Ubiquitin carboxyl-terminal hydrolase 2 (Homo sapiens), sequence (O75604 whole entry, looked up): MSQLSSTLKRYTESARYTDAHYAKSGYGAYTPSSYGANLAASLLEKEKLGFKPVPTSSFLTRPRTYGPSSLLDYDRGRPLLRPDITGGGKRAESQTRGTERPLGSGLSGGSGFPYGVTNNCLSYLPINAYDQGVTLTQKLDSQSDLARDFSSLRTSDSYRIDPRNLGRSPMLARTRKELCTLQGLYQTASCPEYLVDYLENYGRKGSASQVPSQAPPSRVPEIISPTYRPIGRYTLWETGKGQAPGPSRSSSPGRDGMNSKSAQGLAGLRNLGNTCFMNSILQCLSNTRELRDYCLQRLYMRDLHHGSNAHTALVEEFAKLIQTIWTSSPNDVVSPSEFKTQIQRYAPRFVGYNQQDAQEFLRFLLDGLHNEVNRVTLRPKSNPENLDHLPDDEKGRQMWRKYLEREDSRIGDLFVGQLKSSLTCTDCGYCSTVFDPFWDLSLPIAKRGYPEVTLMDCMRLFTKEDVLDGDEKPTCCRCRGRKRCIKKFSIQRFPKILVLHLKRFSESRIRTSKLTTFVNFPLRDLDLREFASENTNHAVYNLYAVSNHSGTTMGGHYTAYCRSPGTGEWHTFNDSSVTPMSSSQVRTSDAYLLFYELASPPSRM
NCGC Assay Protocol: The assay buffer, prepared fresh at the day of the assay, contains 20mM Tris-HCl pH 8.0, 2mM CaCl2, 2mM beta-Mercaptoethanol, 0.05% CHAPS. 3uL of 10 nM (5 nM final) USP2a, was dispensed into a medium-binding black solid Kalypsys 1,536 well plate using the Kalypsys dispenser. The assay plate was then pinned with 23nL compounds in DMSO with a Kalypsys pintool in columns 5-48 (0.3% final DMSO concentration). The negative control was buffer/DMSO only in column 3. The assay plate is incubated at RT for 30min. Subsequently, 3uL of 300 nM Ub-Rhod110 (150 nM final) was dispensed into the plate using a Kalypsys dispenser. Plates were read after every minute for 7 min on a ViewLux (Perkin Elmer) plate reader using the following wavelengths: Ex 485nm /Em 531nm. Data were normalized to the AC100 inhibition (buffer alone). Concentration-response curves were fitted to the normalized data and the concentration-response curves were then classified based on curve quality (r2), response magnitude and degree of measured activity. The time zero reading was used to flag fluorescence artifacts.
For the compound `COc1cc(C(=O)OCC(=O)Nc2c(F)c(F)c(F)c(F)c2F)cc(OC)c1OC`, the Potency result is “inactive”.
Then `COc1ccc2cc(CN(C(=O)Nc3ccccc3)C3CCCC3)c(=O)[nH]c2c1`, with “inactive”; and `Cc1ccc(SCc2cc(=O)c3c(=O)n(-c4ccccc4)[nH]c3[nH]2)cc1`, with “inactive”; and `O=C(CSc1nc2ccccc2s1)NCCCN1CCOCC1`, with “inactive”.
Under `CCCCCCCCCCOC(=O)Cn1c(COc2ccccc2OC)[n+](C)c2ccccc21` stands “inactive”.
Under `Cc1ccc(C(=O)N(c2c(C)n(C)n(-c3ccccc3)c2=O)C(C)C)cc1` stands “inactive”; under `COc1ccc(OC)c(Nc2ccc(Nc3cc(OC)ccc3OC)nn2)c1`, “inactive”.
Turning to `Cc1cc(C)n2cc(CSc3nnnn3-c3ccccc3C)nc2n1`, the Potency result is “inactive”.
Then `O=C(c1cc(-c2ccco2)on1)N1CCc2ccccc2C1`, with 10 µM (active); and `Cc1ccc2[nH]c(=O)c(COC(=O)c3ccccn3)cc2c1`, with “inactive”.
For the compound `CC1=NN(c2ccc(C)cc2)C(=O)/C1=C/c1ccc(-c2cc([N+](=O)[O-])ccc2O)o1`, the Potency was 10 µM (active).
On to `COc1ccc(CCN2C(=O)/C(=C\c3ccco3)SC2=S)cc1OC`, for which the Potency result was “inactive”.
Then `Nc1c(C(=O)Nc2ccc3c(c2)OCCO3)nnn1CCc1ccccc1`, with “inactive”; and `COc1ccc(C2CC(=O)N3CN(c4ccccc4F)CSC3=C2C#N)cc1OC` (stereo not given), with “inactive”.
Then `CC1CCc2c(sc3nc(CN4CCOCC4)nc(NS(=O)(=O)c4cccc([N+](=O)[O-])c4)c23)C1` (stereo not given), with 10 µM (active).
Then `O=c1cc(CO)oc(CN2CCN(Cc3ccccc3)CC2)c1O`, with “inactive”; and `Cc1ccc(C(=O)N/C(=C/c2ccco2)C(=O)Nc2cccc(C(=O)O)c2)cc1`, with “inactive”; and `O=C(CSc1nnc(SCc2ccccc2)s1)N/N=C/c1c[nH]c2ccccc12`, with 10 µM (active).
With `Cc1cc(C(=O)OCC(=O)c2cccc([N+](=O)[O-])c2)c2cccc(C)c2n1`, the Potency is 10 µM (active).
Under `O=C(Nc1cccc(Cl)c1)Nc1nnc(CC2=CCCCC2)s1` stands “inactive”; under `O=C(c1ccccc1)N1CCN(C2C3CC4CC(C3)CC2C4)CC1` (stereo not given), “inactive”; under `O=C(CSc1nc(O)cc(=O)n1-c1ccccc1)NC1CCCCC1`, “inactive”.
Then `CCNc1sc(C(=O)c2cccs2)c(N)c1-c1nc2ccccc2s1`, with “inactive”; and `CCOc1ccccc1C(=O)N[C@H](C(=O)Nc1ccc(OC)c(S(=O)(=O)N2CCOCC2)c1)C(C)C`, with “inactive”; and `CCc1cc(C(=O)N=Nc2c(O)[nH]c3ccc([N+](=O)[O-])cc23)c2ccccc2n1`, with 11.2 µM (active).
Turning to `COc1ccc(OCC(=O)NCCNC(=O)c2cccnc2)cc1`, the Potency entry was “inactive”.
Under `O=C(OCC1OC(n2ncc(=O)[nH]c2=O)C(OC(=O)c2ccccc2)C1OC(=O)c1ccccc1)c1ccccc1` (stereo not given) stands 4.47 µM (active); under `CC(C)(C)OC(=O)C[C@H]1C/C=C\C[C@H](CC(=O)N(CCO)Cc2ccccc2)C(=O)NC[C@H](c2ccccc2)OC1=O`, “inactive”.
In the case of `Cc1nn(C)cc1CNC(=O)c1ccc(Br)o1`, the Potency result is “inactive”.
Turning to `CN(C)CCCN1C(=O)C(=O)/C(=C(/O)c2ccncc2)C1c1cccnc1` (stereo not given), the Potency entry is “inactive”.
Under `COC(=O)c1nnn(-c2nonc2N)c1CSc1ccccn1` stands “inactive”.
Under `Oc1ccc(/C=N/NC(=S)N/N=C/c2ccc(O)cc2)cc1` stands “inactive”; under `CCOC(=O)Nc1nnc(CCc2ccccc2)s1`, “inactive”.
Under `O=[N+]([O-])c1cc(-c2nnc(Nc3ccccc3)c3ccccc23)ccc1N1CCOCC1` stands “inactive”; under `Cc1nc2cc3ccccc3cc2c(=O)[nH]1`, “inactive”.
With `Cc1cc(=O)n2[nH]c(-c3sccc3-n3c(C)ccc3C)cc2n1`, the Potency is 10 µM (active).
Under `Cc1ccc(N2CCN(C(=O)CCc3nc4ccccc4[nH]3)CC2)c(C)c1` stands “inactive”.
Under `Cc1c(C(=O)Nc2ccc3c4c(cccc24)CC3)cccc1[N+](=O)[O-]` stands “inactive”; under `O=C(COC(=O)c1ccc(F)c(S(=O)(=O)N2CCOCC2)c1)c1ccccc1`, “inactive”; under `Cc1ccc(C)c(OCC(=O)Nc2cc(NC(=O)COc3cc(C)ccc3C)cc(C(=O)O)c2)c1`, 11.2 µM (active).
